High-throughput results from PubChem.
An excerpt weighted towards active compounds, which were near 3.2% of everything screened.
Mtb UGM inh: M. tuberculosis UGM enzyme inhibitors, primary screen, biochemical, fluorescence polarization, single point | purified UGM, fluorescence polarization probe displacement | inhibition, % at 10 µM | AID 504406, 2011 | hit rate 0.06% among 320,000 | UDP-galactopyranose mutase (Mycobacterium tuberculosis (strain ATCC 25618 / H37Rv)), …; in the data active = inhibition above about 10%, passing the limit was not always enough
PriA SSB inh: inhibitors of Klebsiella pneumoniae PriA binding to SSB C-terminal tail, primary screen, biochemical, AlphaScreen | PriA–SSB C-terminal tail interaction (Klebsiella pneumoniae) | hit rate 0.6% among 430,000 | AlphaScreen SSBct-PriA binding, biotinylated peptide | AID 1272365, 2023 | inhibition, % at 33 µM; in the data active = inhibition mostly above about 37%, no sharp cut-off; inactive = mostly below about 20%;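 also: plate controls were negative control peptide for no effect and reference peptide for full effect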
Rv3671c protease: Rv3671c serine protease inhibitors, primary screen, biochemical, fluorescence polarization, M. tuberculosis H37Rv; P9WHR9; inhibition, % at 5.96 µM; hit rate 0.048% among 320,000; AID 2606, 2010; in the data active = inhibition above about 38%;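 also: extracellular domain of Rv3671c used as enzyme; 0% = enzyme with DMSO and 100% = no enzyme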
Mtb FBA inh: Mtb FBA enzyme inhibitors, primary screen, biochemical, fluorescence, strain H37Rv. purified M. tuberculosis FBA, fluorescence read-out. inhibition, % at 1 µM. hit rate 2.3% among 360,000;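 also: 0% = vehicle and 100% = reference inhibitor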
Target sequence (P9WQA3 whole entry, looked up): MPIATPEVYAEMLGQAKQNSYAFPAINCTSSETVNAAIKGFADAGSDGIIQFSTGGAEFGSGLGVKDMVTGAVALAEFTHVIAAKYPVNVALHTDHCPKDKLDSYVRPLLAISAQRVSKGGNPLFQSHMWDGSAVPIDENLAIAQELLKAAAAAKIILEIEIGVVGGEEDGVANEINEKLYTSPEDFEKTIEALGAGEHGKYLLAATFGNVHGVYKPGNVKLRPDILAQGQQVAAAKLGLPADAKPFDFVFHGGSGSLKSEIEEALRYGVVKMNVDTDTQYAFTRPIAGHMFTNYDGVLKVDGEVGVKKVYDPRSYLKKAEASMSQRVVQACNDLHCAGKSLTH
GDH-TPI counter-1: GDH-TPI coupling enzyme inhibitors, primary screen, artefact control for M. tuberculosis FBA inhibitor project, biochemical, absorbance, full deck. inhibition, % at 4.8 µM. hit rate 1.2% among 360,000. GDH-TPI coupled enzyme counterscreen, NADH absorbance; in the data active = inhibition above about 30%;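 also: 0% = DMSO wells and 100% = wells lacking the enzyme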
Mtb betalactam: beta-lactam sensitization of Mtb H37Rv, H37Rv; hit rate 0.27% among 330,000; inhibition, % at 25 µM; M. tuberculosis H37Rv growth with meropenem, percent inhibition; call rule not given here;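 also: growth measured after seven days incubation then overnight dye step; 0% = bacteria only wells and 100% = bacteria with antibiotic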
Mtb FBA inh conf: M. tuberculosis aldolase blockers, biochemical, fluorescence, strain H37Rv, confirmation; shares compounds with Mtb FBA inh; purified M. tuberculosis FBA, fluorescence read-out; inhibition, % at 1 µM; hit rate 78% among 5,600; AID 651616, 2012;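 also: 0% = vehicle wells and 100% = reference inhibitor wells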
GDH-TPI counter-2: GDH-TPI coupling enzyme inhibitors, artefact control for M. tuberculosis FBA inhibitor project, biochemical, fluorescence, high throughput | AID 652141, 2013 | hit rate 81% among 5,600 | inhibition, % at 1 µM | shares compounds with Mtb FBA inh | GDH-TPI coupled enzyme counterscreen; in the data active = inhibition above about 10%
Active calls of the source: *; nt = no result given; + = active, no number; ! = not confirmed by another sample. Rule as the data show it, unless noted: active = inhibition above about 27%; inactive = the rest.

SMILES | Mtb UGM inh | PriA SSB inh | Rv3671c protease | Mtb FBA inh | GDH-TPI counter-1 | Mtb betalactam | Mtb FBA inh conf | GDH-TPI counter-2
NC(=O)c1ccccc1N | -1 | -6 | -26 | 86* | 6 | 6 | 78* | 54*
Cc1cc(=O)oc2cc(OCC(=O)NCCN3CCOCC3)ccc12 | -1 | -14 | 3 | 13 | 2 | -10 | nt | nt
COc1ncccc1-c1cnc2cccnn12 | nt | nt | nt | 92* | 7 | nt | 117* | 100*
O=C(Cc1cccs1)Nc1cccc(-c2nc3cc4ccccc4cc3[nH]2)c1 | -1 | -24 | -347 | 56* | 22 | 71 | -5 | -4
O=C(NCCOc1ccc2nnc(-c3ccccc3Cl)n2n1)c1c(F)cccc1F | nt | -7 | nt | nt | nt | nt | nt | nt
Cc1onc(-c2ccccc2Cl)c1C(=O)Nc1nnc(-c2ccc(Cl)cc2Cl)s1 | -2 | -6 | -3 | 62* | 21 | -4 | 68* | 57*
O=C(CN1CCOCC1)Nc1ccc(Cl)cc1C(=O)c1ccccc1 | nt | -3 | nt | nt | nt | nt | nt | nt
CC(C)Cn1cc(-c2cccc3nccn23)cn1 | nt | nt | nt | 105* | 4 | nt | 0 | -2
Cc1ccc(C)c(S(=O)(=O)Nc2ccc(Nc3ccc(-n4nc(C)c(C)c4C)nn3)cc2)c1 | nt | -13 | nt | nt | nt | nt | nt | nt
COC(=O)c1sccc1NC(=S)Nc1ccc(F)cc1F | 1 | 6 | -2 | 70* | 6 | -15 | 79* | 51*
Cc1ccc2[nH]c(=O)c(CN(CCc3ccccc3)Cc3nnnn3CC3CCCO3)cc2c1 (stereo not drawn) | 2 | 5 | 4 | 7 | 6 | 9 | nt | nt
Cc1cn(C2CCCCC2)c(=O)n(-c2ccccc2)c1=O | nt | -8 | nt | 37* | 1 | nt | + | 177*
CCCCn1nc2cc(C(=O)NCCc3cccs3)ccc2c1OCC | -1 | 4 | 4 | 62* | 0 | 35 | 125* | 103*
COc1ccc2oc(C(=O)OC(C)C(=O)N(C)c3ccccc3)c(C)c2c1 (stereo not drawn) | -1 | -3 | 5 | 31* | 8 | 0 | + | +
Cc1ccc(C=c2sc3n(c2=O)CN(c2ccc(Br)cc2)CN=3)o1 | nt | -6 | nt | nt | nt | nt | nt | nt
COc1ccc(/C=C/C(=O)Nc2ccccc2C(=O)O)cc1 | 3 | -15 | -6 | -2 | 20 | 0 | nt | nt
CC1(C(=O)N(c2ccccc2)C(C(=O)NC2CCCC2)c2ccccn2)CC(=O)N=C2C=CC=CN21 (stereo not drawn) | 1 | -6 | -2 | 96* | 14 | -7 | 107* | 81*
CCn1nnc(NC(=O)c2cccc(-c3cc4ccccc4oc3=O)c2)n1 | 1 | -18 | -1 | 48* | 19 | 24 | 153* | 119*
CSCC[C@H](NC(=O)c1cc2c([nH]c3ccccc32)c(-c2ccccc2)n1)C(=O)O | 3 | 5 | -9 | 47* | 12 | 1 | 24 | 15*
CCN(C(=O)c1coc(=O)c(Br)c1)c1ccc2c(c1)OCO2 | 0 | 12 | -37 | 80* | 24 | 87 | + | 183*
COc1ccc(-c2coc3c(CN4CCCCC4C)c(O)ccc3c2=O)cc1 (stereo not drawn) | 1 | -17 | 9 | 78* | -2 | 1 | 70* | 46*
CC(Oc1ccccc1)C(=O)N1CCN(c2ccc(N3CCOCC3)nn2)CC1 (stereo not drawn) | -1 | -9 | 0 | 30* | -7 | -3 | 1 | 0
c1cnc2c(SCc3ccncc3)cccc2c1 | nt | 33 | nt | nt | nt | nt | nt | nt
CS(=O)(=O)c1ccc(Cc2nnc(N)o2)cc1 | nt | -19 | nt | nt | nt | nt | nt | nt
CCN(CC)S(=O)(=O)c1ccc(NN=C(C)c2ccc3c(c2)OCO3)c([N+](=O)[O-])c1 | nt | 17 | nt | nt | nt | nt | nt | nt
SMILES | Mtb UGM inh | PriA SSB inh | Rv3671c protease | Mtb FBA inh | GDH-TPI counter-1 | Mtb betalactam | Mtb FBA inh conf | GDH-TPI counter-2
O=C(Nc1ccc(F)c(C(F)(F)F)c1)c1cccc(Oc2ccccn2)c1 | nt | -21 | nt | nt | nt | nt | nt | nt
COc1ccc(CNC(=O)Nc2cc(N3CCCC3)ncn2)cc1OC | nt | 8 | nt | nt | nt | nt | nt | nt
CN(C)/C=C/C(=O)c1ccc(Oc2ncccn2)cc1 | 2 | 3 | -7 | 1 | 24 | -7 | nt | nt
CC(C)CNc1oc(-c2ccco2)nc1C#N | -4 | -12 | 1 | 72* | 7 | 2 | 97* | 80*
O=C1C=C(Nc2ccccc2C(=O)O)c2ccccc2C1=O | 2 | 2 | -71 | 38* | 12 | 17 | + | 157*
CC1(C)Cc2cccc(OCC(=O)Nc3ncc([N+](=O)[O-])s3)c2O1 | nt | -10 | nt | nt | nt | nt | nt | nt
CCOc1ccc(-c2cn3c(CC(=O)Nc4ccc(C(N)=O)cc4)csc3n2)cc1 | nt | 3 | nt | nt | nt | nt | nt | nt
CC(C)[C@H](NC(=O)NCCc1ccc(Cl)cc1)C(=O)O | 3 | -9 | -8 | 5 | 11 | -13 | nt | nt
CC1(C)C2CCC1(CS(=O)(=O)N(Cc1ccoc1)Cc1cccs1)C(=O)C2 (stereo not drawn) | nt | 4 | nt | nt | nt | nt | nt | nt
COc1ccc(-c2cc(C(F)(F)F)n3nc(C(=O)Nc4ccc(Oc5ccc(C(C)=O)cc5)cc4)cc3n2)cc1 | nt | -9 | nt | nt | nt | nt | nt | nt
COc1cc(C=NNC(=O)c2ccoc2C)ccc1O | nt | 0 | nt | nt | nt | nt | nt | nt
CCOC(=O)c1c(-c2ccc(C)o2)csc1NC(=O)c1ccc2c(c1)OCCO2 | nt | -10 | nt | nt | nt | nt | nt | nt
Cc1ccc2nc(-c3ccc(NC(=O)CN(c4ccccc4C)S(C)(=O)=O)cc3)sc2c1 | -1 | -22 | -1 | 90* | 12 | -10 | + | +
COc1ccc(S(=O)(=O)NCC2CCN(Cc3ccco3)CC2)cc1 | nt | -6 | nt | nt | nt | nt | nt | nt
Cc1ccc(-c2nc3cc(NS(=O)(=O)c4ccc(C)cc4)ccc3o2)cc1 | 0 | -11 | -92 | 33* | 14 | 88 | 45* | 28*
O=C(NC[C@@H](c1cccs1)S(=O)(=O)c1ccc(F)cc1)OCc1ccccc1 | nt | -9 | nt | nt | nt | nt | nt | nt
CCCc1cc(=O)oc2cc(C)cc(OCC(=O)NC(Cc3ccc(Cl)cc3)C(=O)O)c12 (stereo not drawn) | 0 | 0 | -2 | 70* | 5 | -5 | 3 | 0
O=c1cc(CSc2nc3ccccc3c(=O)[nH]2)c2ccc(O)cc2o1 | nt | 5 | nt | 28* | 21 | nt | 102* | 75*
